Test results taken from PubChem BioAssay (NCI).
About 83,000 compounds went through this panel and 20% of them were active in at least one assay; those are over-represented in the sample as a whole.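 Cells were grown in 96-well plates and exposed to the test compound at a single concentration for 48 hours; results are reported as percent growth, with values below 10 considered active.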 Unmarked numbers belong to inactive results. Active and inactive are the calls of the source.

Columns and labels:
Experiment in all cases: NCI-60 one-dose screen, 48 h (100 = growth as untreated, 0 = no growth, -100 = all killed)
DU-145 prostate = settings: 10 µM unless noted
K-562 leukemia = settings: 10 µM unless noted
MALME-3M melanoma = settings: 10 µM unless noted
MDA-MB-231 breast = settings: 10 µM unless noted
RXF 393 renal = settings: 10 µM unless noted
SF-268 CNS = settings: 10 µM unless noted
SF-295 CNS = settings: 10 µM unless noted
SF-539 CNS = settings: 10 µM unless noted
UACC-257 melanoma = settings: 10 µM unless noted
M14 melanoma = settings: 10 µM unless noted
HCT-15 colon = settings: 10 µM unless noted
HT29 colon = settings: 10 µM unless noted
SNB-75 CNS = settings: 10 µM unless noted
SNB-19 CNS = settings: 10 µM unless noted
U251 CNS = settings: 10 µM unless noted
PC-3 prostate = settings: 10 µM unless noted
SK-MEL-5 melanoma = settings: 10 µM unless noted
UACC-62 melanoma = settings: 10 µM unless noted
SK-MEL-28 melanoma = settings: 10 µM unless noted
LOX IMVI melanoma = settings: 10 µM

Row | Compound | growth (DU-145 prostate) | growth (K-562 leukemia) | growth (MALME-3M melanoma) | growth (MDA-MB-231 breast) | growth (RXF 393 renal) | growth (SF-268 CNS) | growth (SF-295 CNS) | growth (SF-539 CNS) | growth (UACC-257 melanoma) | growth (M14 melanoma) | growth (HCT-15 colon) | growth (HT29 colon) | growth (SNB-75 CNS) | growth (SNB-19 CNS) | growth (U251 CNS) | growth (PC-3 prostate) | growth (SK-MEL-5 melanoma) | growth (UACC-62 melanoma) | growth (SK-MEL-28 melanoma) | growth (LOX IMVI melanoma)
1 | CC1(C)CC[C@]2(C(=O)O)CC[C@]3(C)C(=CCC4[C@@]5(C)C[C@@H](O)[C@@H]6OC(c7ccccc7F)OC[C@@]6(C)C5CC[C@]43C)C2C1 (stereo not given in full) | 20% | 12.8% | 28.6% | 20.5% | -14.5% (active) | 14.3% | -0.465% (active) | 5.14% (active) | 24.2% | 17.8% | 5.25% (active) | 2.5% (active) | 29.1% | 20.3% | 3.62% (active) | 16% | -34.6% (active) | 0.203% (active) | 19.7% | –
2 | CC(C)C(C(=O)O)n1c(O)c(/C=C2/C=c3cc4c(cc3=NC2=O)OCO4)sc1=S (stereo not given) | 115% | 109% | 98.4% | 99.2% | 116% | 111% | 102% | 104% | 107% | 103% | 101% | 119% | 101% | 94.4% | 106% | 106% | 103% | – | 110% | 94%
3 | Cc1cc2nc3c4ccccc4n(CCNCCN(C)C)c3nc2cc1C | 17.2% | 0.435% (active) | -96.6% (active) | 1.93% (active) | -34.7% (active) | 42.5% | 20.2% | -79.8% (active) | -72.8% (active) | -79.9% (active) | 8.66% (active) | -40.1% (active) | 43.4% | 35.3% | 36.5% | 18.2% | -88.9% (active) | -87.8% (active) | -68.4% (active) | –
4 | COCOc1ccc2c(=O)c(C)c(C(=O)N[C@@H](Cc3ccccc3)C(O)C(=O)NCCc3ccc(OC)cc3)oc2c1 (stereo not given in full) | 106% | 84.1% | 111% | 99% | 99.1% | 120% | 107% | 109% | 116% | 118% | 102% | 113% | 125% | 96% | 106% | 110% | 99.4% | 102% | 124% | –
5 | CN(C)CCn1c2ccccc2c2nc3cc(C(F)(F)F)ccc3nc21 | 31.4% | 19.3% | 25.9% | 37.2% | 42.7% | 52.4% | 27.9% | 26.3% | 45.1% | 40.7% | 19.4% | 27.6% | 44.5% | 36.4% | 38.1% | – | 28.3% | 44.8% | 44.4% | –
6 | Nc1nnc(-c2c[nH]c3ncc(Br)cc23)c(-c2c[nH]c3ccc(F)cc23)n1 | 44% | 23% | 13.7% | 51.6% | 40.9% | 49% | 35.1% | 34.8% | 44.9% | 23.4% | 25.3% | 21.8% | 33.7% | 50.6% | 45.5% | 58.6% | 0.13% (active) | – | 29.8% | –
7 | COc1cc(C2CC(c3cc(OC)c(OC)c(OC)c3)=NN2C(C)=O)ccc1OCc1ccccc1 (stereo not given) | 40.4% | 18.6% | 43.1% | 64% | 31.4% | 47.8% | 24.6% | 51.7% | 48.8% | 36.9% | 34.6% | 38% | 49.3% | 52.2% | 44.3% | 9.84% (active) | 9.77% (active) | 24% | 42.1% | –
8 | C=C1CCC2C3(C)COC(c4ccccc4F)OC3CCC2(C)C1CC(O)C1=CCOC1=O (stereo not given) | 67.2% | 21.3% | 92.9% | 77.7% | 50.7% | 103% | 77.2% | 16.3% | 75.1% | 26.5% | 9.86% (active) | 8.43% (active) | 43.9% | 81.5% | 53.4% | 36.5% | 65.8% | 73.6% | 47.6% | –
